Tau fibril ThT: qHTS for Inhibitors of Tau Fibril Formation, Thioflavin T Binding; 270,000 compounds, 2.1% hits; Potency, µM (highest dose often 57.4 µM), actives largely listed as inhibitors; AID 1460, 2008; recombinant tau K18 P301L, heparin-induced fibrillization, ThT fluorescence; also: nearly all actives have a fitted effect of over 55% in size
Target sequence (P10636 561-689 P618L limits assumed): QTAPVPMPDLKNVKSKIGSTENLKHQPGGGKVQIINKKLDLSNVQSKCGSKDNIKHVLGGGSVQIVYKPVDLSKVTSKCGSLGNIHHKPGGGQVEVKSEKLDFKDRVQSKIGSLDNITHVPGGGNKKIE
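Using a mix of unlabeled (15 uM) and Alexa 594-labeled (0.24 uM) tau K18 P301L, heparin-triggered fibrillization over 6 hr at 37 C was scored by ThT fluorescence.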
FBPA coupling cs: qHTS Assay for Inhibitors of Fructose-1,6-bisphosphate Aldolase from Giardia Lamblia: Coupling assay counterscreen | 290,000 compounds, 0.67% hits | activity change, negative = inhibition, % at 58.2 µM, hits read low | AID 2472, 2010 | coupling enzyme system counterscreen, AmpLite Red fluorescence; in the data active = activity change below about -30%
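Activity here indicates interference with the coupling reaction, not aldolase inhibition. Compounds at 57.5 uM final met coupling enzymes for 10 min at RT; substrate and AmpLite Red detection followed, with a 525/598 nm fluorescence read after 20 min.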
Tau fluor counter: Counterscreen qHTS for Inhibitors of Tau Fibril Formation, Fluorescence Polarization; tau K18 P301L Alexa594 fluorescence, heparin fibrillization; Potency, µM (top dose mostly 57.7 µM); 280,000 compounds, 0.93% hits; AID 1463, 2008; also: nearly all actives have a fitted effect of over 55% in size
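Human tau K18 P301L (15 uM unlabeled, 0.24 uM Alexa 594-labeled) in 100 mM sodium acetate pH 7 with 20 uM heparin, 6 hr at 37 C. ThT 30 uM added, 1 hr ambient; Alexa 594 FP and total fluorescence read at 555/632 nm.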
Sfp inh: qHTS Assay for Inhibitors of Bacillus subtilis Sfp phosphopantetheinyl transferase (PPTase); Biochemical Sfp PPTase activity, qHTS; 310,000 compounds, 3.5% hits; 4'-phosphopantetheinyl transferase ffp (Bacillus subtilis), Q9F4F7; Potency, µM, hits mostly inhibitors; AID 1490, 2009;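 also: the enzyme is Sfp with the accession as filed and its product quenches rhodamine fluorescence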
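Fluorescence-quenching assay with 15 nM Sfp, 5 uM rhodamine-CoA and 12.5 uM BHQ-2-labelled ybbR peptide in pH 7.6 Hepes/MgCl2 buffer. Enzyme was pre-incubated with compound for 15 min at room temperature. Rate was taken from the 30-min fluorescence change (525/598 nm).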
Tau fibril FP: qHTS for Inhibitors of Tau Fibril Formation, Fluorescence Polarization | Microtubule-associated protein tau (Homo sapiens), P10636 | K18 P301L tau heparin fibrillization, Alexa594 FP, 6 h | Potency, µM (titrated, usually from 57.7 µM), most hits filed as inhibitors | 280,000 compounds, 0.39% hits | AID 1468, 2008; also: nearly all actives have a fitted effect of over 55% in size
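Human tau K18 […] P301L fragment, 15 uM unlabeled plus 0.24 uM Alexa 594-labeled tau (final), with compound and 20 uM heparin in 100 mM sodium acetate pH 7; 6 hr at 37 C, then Alexa 594 FP read.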
JMJD2E inh: qHTS Assay for Inhibitors of Human Jumonji Domain Containing 2E (JMJD2E); 230,000 compounds, 1.6% hits; Lysine-specific demethylase 4E (Homo sapiens), B2RXH2; Potency, µM (highest dose often 57.1 µM), hits mostly inhibitors; JMJD2E catalytic domain, FDH-coupled NADH fluorescence (FDH is formaldehyde dehydrogenase); also: nearly all actives have a fitted effect of over 50% in size
Target sequence (B2RXH2 1-337 limits assumed): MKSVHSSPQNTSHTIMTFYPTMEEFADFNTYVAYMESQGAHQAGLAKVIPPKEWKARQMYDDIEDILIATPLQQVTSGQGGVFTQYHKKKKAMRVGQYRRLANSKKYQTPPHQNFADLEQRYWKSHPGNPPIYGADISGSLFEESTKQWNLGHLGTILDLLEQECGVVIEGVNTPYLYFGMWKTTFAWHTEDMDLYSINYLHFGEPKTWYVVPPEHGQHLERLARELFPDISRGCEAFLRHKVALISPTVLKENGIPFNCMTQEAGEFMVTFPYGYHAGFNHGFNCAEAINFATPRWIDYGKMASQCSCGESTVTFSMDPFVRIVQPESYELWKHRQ
Hits are given with their value; ! = repeats disagree; [ ] = another dose, or the depositor's remark. Compounds with a hit are over-represented: about 5.3% of the library has one in this group of screens. Unless noted, calls follow the shape of the dose curve; as a rule, active = well fitted curve in the direction sought with a large enough effect; inconclusive = small, poorly fitted or top-dose-only effect, or another doubt; inactive = no such curve, though single readings can be large; an effect the other way counts as inactive or inconclusive.

What do the screens show for `CCCC(=O)OC1=CN(Cc2ccccc2)S(=O)(=O)c2ccccc21`?
Tau fibril ThT: inactive; Tau fluor counter: inactive; Tau fibril FP: inactive

How did COc1ccc2[nH]cc(CCNc3ccnc(-c4ccoc4)n3)c2c1 do in these assays?
FBPA coupling cs: inactive; Sfp inh: inconclusive

Results for O=C(O)c1cccc(-n2cccc2/C=C/[N+](=O)[O-])c1 ?
Tau fibril ThT: inconclusive; FBPA coupling cs: inactive; Tau fluor counter: inactive; Sfp inh: 32µM; Tau fibril FP: inactive; JMJD2E inh: inconclusive

What do the screens show for `O=C(Nc1ccccc1)Nc1ncc([N+](=O)[O-])s1`?
Tau fibril ThT: 17.8µM; FBPA coupling cs: inactive; Tau fluor counter: inconclusive; Sfp inh: inactive; Tau fibril FP: inactive; JMJD2E inh: inactive

What do the screens show for `CCOc1ccccc1N1CSC2=C(C#N)C(c3c(OC)ccc4ccccc34)CC(=O)N2C1` (stereo unspecified)?
Tau fibril ThT: 4µM; FBPA coupling cs: -49; Tau fluor counter: inconclusive; Sfp inh: 3.2µM; Tau fibril FP: 10µM; JMJD2E inh: 7.9µM

Results for COc1ccc(C)cc1NC(=O)CN1CCN(C/C=C/c2ccccc2)CC1 ?
Tau fibril ThT: inactive; FBPA coupling cs: inactive; Tau fluor counter: inactive; Sfp inh: 89µM; Tau fibril FP: inactive; JMJD2E inh: inactive

What do the screens show for `CC(=O)Oc1cc2c(c(C)c1OC(C)=O)CC=C1[C@]3(C)CC[C@]4(C)CC[C@@](C)(C(=O)O)CC4[C@]3(C)CC[C@]12C` (stereo partly specified)?
Tau fibril ThT: inactive; FBPA coupling cs: inactive; Tau fluor counter: inactive; Sfp inh: inactive; Tau fibril FP: inactive; JMJD2E inh: inactive

Results for COc1ccc2cc(CCNC(=O)c3ccc(Br)o3)c(=O)[nH]c2c1 ?
Tau fibril ThT: inconclusive; FBPA coupling cs: inactive; Tau fluor counter: inactive; Sfp inh: inactive; Tau fibril FP: inactive; JMJD2E inh: inactive

How did O=C(NC1CC(=O)N(c2cccc(F)c2)C1)C(c1ccccc1)c1ccccc1 (stereo unspecified) do in these assays?
Tau fibril ThT: inactive; Tau fluor counter: inactive; Tau fibril FP: inactive

Results for c1csc(-c2cn3ccc4ccccc4c3n2)c1 ?
Tau fibril ThT: 10µM; FBPA coupling cs: inactive; Tau fluor counter: inactive; Sfp inh: inactive; Tau fibril FP: inactive; JMJD2E inh: inactive

Results for O=C(CCN1C(=O)S/C(=C\C=C\c2ccccc2)C1=O)Nc1ccc(O)cc1 ?
FBPA coupling cs: inactive; Sfp inh: inactive

Results for OCC1OC(/C=C\c2ccccc2)C=CC1Oc1ccc2c(c1)OCO2 (stereo unspecified) ?
Tau fibril ThT: inconclusive; FBPA coupling cs: inactive; Tau fluor counter: inactive[11.6 µM]; Sfp inh: inactive; Tau fibril FP: inactive[11.6 µM]

What do the screens show for `COC(=O)N=Nc1c(O)[nH]c2ccc(Br)cc12`?
Tau fibril ThT: inconclusive; FBPA coupling cs: inactive; Tau fluor counter: inactive; Sfp inh: inactive; Tau fibril FP: inactive; JMJD2E inh: inactive

Results for COc1ccc(CC(=O)Nc2nccs2)cc1OC ?
Tau fibril ThT: inactive; FBPA coupling cs: inactive; Tau fluor counter: inactive; Sfp inh: inactive; Tau fibril FP: inactive; JMJD2E inh: inactive

What do the screens show for `CC1(C)Cc2c(C#N)c(NCc3ccco3)nc(-c3ccco3)c2CO1`?
Tau fibril ThT: inconclusive; FBPA coupling cs: inactive; Tau fluor counter: inactive; Sfp inh: 3.55µM; Tau fibril FP: inactive; JMJD2E inh: inconclusive

How did Cc1cc(C)c(NC(=O)Nc2sc3nc4n(c(=O)c3c2C)CCC(C)CC4)c(C)c1 (stereo unspecified) do in these assays?
Tau fibril ThT: inactive; Tau fluor counter: inconclusive; Tau fibril FP: inconclusive

Results for CC(C)(C)OC(=O)N1CCCC1C(=O)NC1COC2CC(n3ccc(=O)[nH]c3=O)OC12 (stereo unspecified) ?
FBPA coupling cs: inactive; Sfp inh: inactive

Results for O=C(O)c1ccc(/C=C2\SC(=Nc3ccccc3)N(c3ccccc3)C2=O)cc1 ?
Tau fibril ThT: inactive; FBPA coupling cs: inactive; Tau fluor counter: inactive; Sfp inh: 79µM; Tau fibril FP: inactive; JMJD2E inh: inactive

Results for Brc1ccc(OCc2ccccc2)c(CNCc2ccncc2)c1 ?
Tau fibril ThT: inactive; FBPA coupling cs: inactive; Tau fluor counter: inactive; Sfp inh: 79.4µM; Tau fibril FP: inactive; JMJD2E inh: inactive

How did Cc1ccc(-c2[nH]nc(N)c2N=Nc2cccc(Cl)c2C)cc1 do in these assays?
Tau fibril ThT: 13µM; FBPA coupling cs: inactive; Tau fluor counter: 6.3µM[quencher]; Sfp inh: inactive; Tau fibril FP: inconclusive; JMJD2E inh: inactive

How did O=C(Cc1cccs1)N/N=C\c1ccc([N+](=O)[O-])s1 do in these assays?
Tau fibril ThT: inconclusive; FBPA coupling cs: inactive; Tau fluor counter: inconclusive; Sfp inh: inconclusive; Tau fibril FP: inactive; JMJD2E inh: inactive

Results for CC1CCCCN1C(=O)Cn1cc(C=O)c2ccccc21 (stereo unspecified) ?
Tau fibril ThT: inactive; FBPA coupling cs: inactive; Tau fluor counter: inactive; Sfp inh: inactive; Tau fibril FP: inactive; JMJD2E inh: inactive

Results for COc1cc(/C=C2/C(=O)NN(c3ccc(Cl)cc3)C2=O)ccc1OC(=O)c1ccco1 ?
Tau fibril ThT: 14.1µM; FBPA coupling cs: inactive; Tau fluor counter: inconclusive; Sfp inh: inconclusive; Tau fibril FP: inactive; JMJD2E inh: inactive

How did CCOC(=O)c1c(CSc2ccc(C)cc2)oc2ccc(O)cc12 do in these assays?
Tau fibril ThT: inconclusive; FBPA coupling cs: inactive; Tau fluor counter: inconclusive; Sfp inh: inactive; Tau fibril FP: 31.6µM; JMJD2E inh: inactive

Results for O=c1oc2ccccc2cc1-c1csc(NN=C2CCCCC2)n1 ?
Tau fibril ThT: inconclusive; FBPA coupling cs: inactive; Tau fluor counter: 25.1µM[quencher]; Sfp inh: inactive; Tau fibril FP: inactive; JMJD2E inh: inconclusive

What do the screens show for `Cc1nc(C)c(-c2csc(Nc3ccc(C(=O)O)c(O)c3)n2)s1`?
FBPA coupling cs: inactive; Sfp inh: inconclusive

How did CCN1CCN(CC(=O)Nc2nc3ccc(OC)cc3s2)CC1 do in these assays?
Tau fibril ThT: inactive; FBPA coupling cs: inactive; Tau fluor counter: inactive; Sfp inh: 89µM; Tau fibril FP: inactive; JMJD2E inh: inconclusive
